Test results reported in PubChem BioAssay (NCATS).
Results filed as inconclusive are left out. Activity calls are given as the source filed them. Unless noted, the call rests on the fitted dose curve; in most records, active means well fitted curve in the direction sought with a large enough effect; inconclusive means small, poorly fitted or top-dose-only effect, or another doubt; inactive means no such curve, though single readings can be large; an effect the other way counts as inactive or inconclusive.

Key:
[1] = Viability counterscreen for antagonist of constitutive androstane receptor (CAR) against the NCATS DSHEA and TCM libraries (AID 1794837);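 further: compound exposure lasted 24 h before viability reading; 0% is about no effect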
Procedure, shortened: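 Fluorescence from CellTiter-Fluor reports live-cell protease activity in HepG2-CYP2B6-hCAR cells treated for 24 h with substances alongside 48 uM CITCO.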

[2] = Viability counterscreen for agonist of constitutive androstane receptor (CAR) against the NCATS DSHEA and TCM libraries (AID 1794838);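 further: cells exposed to compound for 24 h; 0% is about no effect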
Procedure, shortened: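 In agonist mode, PK11195 is added at 0.75 uM final to HepG2-CYP2B6-hCAR cells dosed with test substances. Cultures incubate 24 h at 37C before a protease-based fluorogenic viability readout.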

[3] = target: Nuclear receptor subfamily 1 group I member 3 (Homo sapiens) (UniProt Q14994); experiment: Primary qHTS for agonist of constitutive androstane receptor (CAR) against the NCATS DSHEA and TCM libraries (AID 1794839); conditions: Potency: CAR antagonist co-added at 0.75 µM unless noted; further: potency means the concentration at half of the fitted maximal effect
Procedure, shortened: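 Cells stably carrying hCAR and a CYP2B6 reporter (HepG2 background) are seeded and allowed 5 h to adhere. Substances at multiple concentrations are added alongside 0.75 µM PK11195, and luciferase signal is measured after 24 h.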

[4] = HepG2 viability counterscreen (readout 2: ATP content) against the NCATS DSHEA and TCM libraries (AID 1794840);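 further: HepG2 cells exposed to substances for about 24 h; 0% is about no effect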
Procedure, shortened: (§1)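 Cytotoxicity was assessed in HepG2 cells plated at 1,000 cells/well and exposed for about 24 hours to a concentration series. Protease activity and ATP content were measured sequentially in each well.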

[5] = HepG2 viability counterscreen (readout 1: protease activity) against the NCATS DSHEA and TCM libraries (AID 1794841);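 further: cells exposed to compounds for about 24 h before the protease read; 0% is about no effect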
Procedure, shortened: as §1

[6] = KB-3-1 P-gp reporter qHTS against the NCATS DSHEA and TCM libraries (AID 1919975); further: 0% is about no effect
Procedure, shortened: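 72 h exposure of KB-3-1 cells (DMEM, 10% FBS) to DSHEA/TCM samples, concentration-response; cell viability measured as CellTiter-Glo luminescence after 30 min at room temperature.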

[7] = target: Cytochrome P450 1A2 (Homo sapiens) (UniProt P05177); experiment: qHTS for inhibitors of CYPIA2 against the NCATS DSHEA and TCM libraries (AID 1919976); further: potency means the concentration at half of the fitted maximal effect
Procedure, shortened: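 Human CYP1A2 with pro-luciferin substrate (typically 100 mM KPO4), 15 min preincubation with compound, then 1x NADPH regeneration for 30-45 min at room temperature in the dark. Luciferin quantified by luciferase luminescence; furafylline intraplate control.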

[8] = qHTS Counterscreen for compound interference against the NCATS DSHEA and TCM libraries (AID 1919978); conditions: firefly luciferase detection reagent interference, luminescence; further: % of control where 0% means no effect
Procedure, shortened: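 Read-out is luminescence after 30 min at RT with luciferin detection reagent. Before that, compounds (19.5 nM to 39.8 uM final) sat 15 min at RT with 1 uM D-luciferin or 100 mM potassium phosphate buffer. PTC124 served as intraplate control.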

[9] = target: Nuclear receptor subfamily 1 group I member 2 (Homo sapiens) (UniProt O75469); experiment: Dual reporter qHTS for antagonist of Pregnane X Receptor (hPXR) against the NCATS DSHEA and TCM libraries: Luminescence Readout (AID 1920060);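 further: HepG2 cells carrying hPXR luciferase reporter stimulated with rifampicin at 2 µM; 0% is about no effect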
Procedure, shortened: (§2)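 HepG2 hPXR-Luc, 2000 cells/well, charcoal-stripped FBS medium; 5 h attach; RIF 2 uM final; 24 h 37C/5% CO2; CellTiter-Fluor 1 h, fluor 405/540; ONE-Glo 30 min RT, lum.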

[10] = Dual reporter qHTS for antagonist of Pregnane X Receptor (hPXR) against the NCATS DSHEA and TCM libraries: Fluorescence Readout (AID 1920061); further: 0% is about no effect
Procedure, shortened: as §2

[11] = target: Cytochrome P450 2D6 (Homo sapiens) (UniProt P10635); experiment: Cytochrome P450 family 2 subfamily D member 6 (CYP2D6) small molecule antagonists: luciferase biochemical (cell-free) qHTS assay (AID 1645840; active means well fitted curve in the direction sought with a large enough effect in the repeat runs; an effect the other way counts as inactive or inconclusive; further: series mostly up to about 57 µM; on the % scale 0 is the no-effect control and ±100 the full control effect; nearly all actives have a fitted effect of over 55% in size)
Procedure, shortened: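 P450-Glo luminescent screen: recombinant CYP2D6 enzyme–proluciferin substrate mix preincubated with compound 10 min at room temperature, then NADPH regeneration added for 1 h at room temperature. Detection reagent added for 20 min; luciferin light read as relative luminescence units.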

[12] = target: Cytochrome P450 2C9 (Homo sapiens) (UniProt P11712); experiment: Cytochrome P450 family 2 subfamily C member 9 (CYP2C9) small molecule antagonists: luciferase biochemical (cell-free) qHTS assay (AID 1645842; active means well fitted curve in the direction sought with a large enough effect in the repeat runs; an effect the other way counts as inactive or inconclusive; further: series mostly up to about 57 µM; on the % scale 0 is the no-effect control and ±100 the full control effect; nearly all actives have a fitted effect of over 55% in size)
Procedure, shortened: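 Luminescence, after 20 min with luciferin detection reagent, reflected CYP2C9 turnover during a 1 h NADPH-driven reaction at 37C. Enzyme-substrate mix contained 0.4% bovine serum albumin and was preincubated with compound 10 min at room temperature.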

[13] = Validation of Assay for Modulators of Lamin A Splicing (AID 1459; active means well fitted curve in the direction sought with a large enough effect in the signal ratio; the % refers to the signal ratio;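 further: cells exposed to compound for two days before reading; 0% is about no effect; ratio rise marks activators and ratio drop marks inhibitors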)
Procedure, shortened: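 Splicing correction is reported by an EGFP-containing lamin A minigene in stably transfected S3 HeLa cells, while DsRed2 controls for viability and nonspecific signal. Cells are exposed to compounds for 48 hrs before the GFP over RFP ratio is taken.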

[14] = target: DNA repair nuclease/redox regulator APEX1 (Homo sapiens) (UniProt P27695); experiment: qHTS Validation Assay for Inhibitors of the Human Apurinic/apyrimidinic Endonuclease 1 (APE1) (AID 1705;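 further: TAMRA fluorescence gain over two minutes as APE1 cuts a quenched THF abasic duplex; series mostly up to about 57 µM; on the % scale 0 is the no-effect control and ±100 the full control effect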)
Procedure, shortened: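 Endonuclease activity of human APE1 is followed as dequenching when the enzyme incises a tetrahydrofuran abasic site in a short duplex labelled 5'-TAMRA/3'-BHQ-2 (50 nM final), after 15 min enzyme–compound preincubation at room temperature.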

[15] = Counterscreen for APE1 Inhibitors: Fluorescent Dye Displacement Validation Assay (AID 1707);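 further: plate controls were ThO with dsDNA and no compound for no effect and ThO without dsDNA for full effect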
Procedure, shortened: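 Assay buffer: Tris-HCl pH7.5 with 50mM NaCl, 2 mM MgCl2, 0.01% Tween-20. Dye 250 nM, duplex 50 nM final. Readout: decrease in ThO endpoint fluorescence, 480 nm excitation, 540 nm emission.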

[16] = target: Endonuclease 4 (Escherichia coli (strain K12)) (UniProt P0A6C1); experiment: Counterscreen for APE1 Inhibitors: qHTS Validation Assay for Inhibitors of Endonuclease IV (AID 1708); further: on the % scale 0 is the no-effect control and ±100 the full control effect
Procedure, shortened: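 E. coli EndoIV at 2 nM final, preincubated 15 min at room temperature with compound, then 50 nM TAMRA/BHQ-2 THF abasic-site duplex added. Buffer: 50 mM Tris-HCl pH 7.5, 50 mM NaCl, 2 mM MgCl2, 1 mM DTT, 0.01% Tween-20. Kinetic fluorescence increase, third minus first read.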

[17] = qHTS for differential inhibitors of proliferation of Plasmodium falciparum line D10 (AID 1877);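 further: parasites grown with compound for 72 h before DNA staining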; further: potency means the concentration at half of the fitted maximal effect
[18] = qHTS for differential inhibitors of proliferation of Plasmodium falciparum line W2 (AID 1883); conditions: Potency: Plasmodium falciparum W2 proliferation inhibition;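 further: potency means the concentration at half of the fitted maximal effect; parasites grown with compound for 72 h before lysis and staining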
[19] = qHTS Assay for Modulators of Human Peripheral Myelin Protein 22 (PMP22) Expression/Activity (AID 1967; active means well fitted curve in the direction sought with a large enough effect in the signal ratio; the % refers to the signal ratio;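 further: 0% = untreated cells and 100% end not stated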)
Procedure, shortened: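 Quantitative HTS in a mouse Schwann cell line expressing dual click beetle luciferases: Pmp22 promoter (green) and control EF-alpha promoter (red). After 24h treatment, corrected green/red signal ratio gave %Activity relative to untreated cells.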

[20] = target: Ferritin light chain (Equus caballus) (UniProt P02791); experiment: qHTS Validation Assay for Identification of Novel General Anesthetics (AID 2323); further: series mostly up to about 77 µM; on the % scale 0 is the no-effect control and ±100 the full control effect
Procedure, shortened: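 Apoferritin from horse spleen (10 uM) was mixed with 1-aminoanthracene at 50% saturation in PBS, then compounds were added. After 10 min at room temperature, fluorescence was read (ex 380 nm, em 535 nm) and normalized to free-probe and complex controls.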

Chain of Nuclear receptor subfamily 1 group I member 2 (Homo sapiens) (O75469 whole entry, looked up): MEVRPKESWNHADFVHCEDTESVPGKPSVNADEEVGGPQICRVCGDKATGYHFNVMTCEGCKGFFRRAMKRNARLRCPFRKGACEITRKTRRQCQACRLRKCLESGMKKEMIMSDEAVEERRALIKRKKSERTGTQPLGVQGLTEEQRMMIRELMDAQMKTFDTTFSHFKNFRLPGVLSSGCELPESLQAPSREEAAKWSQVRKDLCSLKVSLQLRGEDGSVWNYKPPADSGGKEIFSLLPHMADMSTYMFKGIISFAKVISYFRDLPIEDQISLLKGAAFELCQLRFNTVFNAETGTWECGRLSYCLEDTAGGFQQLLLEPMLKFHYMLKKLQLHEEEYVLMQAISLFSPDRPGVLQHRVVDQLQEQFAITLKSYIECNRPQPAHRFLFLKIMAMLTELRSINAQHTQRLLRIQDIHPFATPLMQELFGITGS
Chain of Cytochrome P450 2C9 (Homo sapiens) (P11712 whole entry, looked up): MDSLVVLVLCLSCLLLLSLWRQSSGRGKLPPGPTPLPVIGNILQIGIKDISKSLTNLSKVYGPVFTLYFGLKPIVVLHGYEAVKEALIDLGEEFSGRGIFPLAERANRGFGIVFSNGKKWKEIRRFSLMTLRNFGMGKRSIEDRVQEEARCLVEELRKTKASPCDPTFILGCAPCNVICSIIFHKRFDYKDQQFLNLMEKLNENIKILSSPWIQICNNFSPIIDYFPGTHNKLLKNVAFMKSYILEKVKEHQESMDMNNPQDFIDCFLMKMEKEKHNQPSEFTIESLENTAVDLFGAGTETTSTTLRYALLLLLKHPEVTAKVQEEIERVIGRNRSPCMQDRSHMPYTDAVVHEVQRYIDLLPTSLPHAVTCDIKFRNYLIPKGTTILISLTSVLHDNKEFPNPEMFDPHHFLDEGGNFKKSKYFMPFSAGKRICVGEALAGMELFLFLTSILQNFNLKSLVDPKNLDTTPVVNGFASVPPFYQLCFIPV
Chain of DNA repair nuclease/redox regulator APEX1 (Homo sapiens) (P27695 whole entry, looked up): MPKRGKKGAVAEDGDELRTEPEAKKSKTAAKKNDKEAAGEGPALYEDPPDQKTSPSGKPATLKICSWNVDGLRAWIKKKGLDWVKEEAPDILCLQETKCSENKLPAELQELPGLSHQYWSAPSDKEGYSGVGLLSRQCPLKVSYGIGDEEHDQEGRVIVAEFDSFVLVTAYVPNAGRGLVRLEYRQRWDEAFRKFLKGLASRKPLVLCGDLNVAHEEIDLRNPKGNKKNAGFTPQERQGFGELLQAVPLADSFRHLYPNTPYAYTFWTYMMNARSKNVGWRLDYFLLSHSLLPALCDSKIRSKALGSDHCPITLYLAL
Chain of Cytochrome P450 2D6 (Homo sapiens) (P10635 whole entry, looked up): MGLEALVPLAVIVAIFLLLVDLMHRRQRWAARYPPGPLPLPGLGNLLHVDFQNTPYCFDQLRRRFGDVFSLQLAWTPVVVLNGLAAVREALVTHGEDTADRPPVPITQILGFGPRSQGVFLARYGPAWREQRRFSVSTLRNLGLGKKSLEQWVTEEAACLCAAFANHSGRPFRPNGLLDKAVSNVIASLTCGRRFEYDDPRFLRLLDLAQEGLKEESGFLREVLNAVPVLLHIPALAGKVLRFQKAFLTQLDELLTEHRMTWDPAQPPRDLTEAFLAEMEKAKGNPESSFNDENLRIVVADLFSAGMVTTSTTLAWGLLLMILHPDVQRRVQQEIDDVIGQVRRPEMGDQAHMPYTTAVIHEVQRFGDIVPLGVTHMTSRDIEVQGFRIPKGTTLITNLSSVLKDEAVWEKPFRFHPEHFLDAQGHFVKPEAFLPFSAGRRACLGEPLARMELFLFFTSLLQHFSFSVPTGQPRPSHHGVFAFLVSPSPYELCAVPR
Chain of Ferritin light chain (Equus caballus) (P02791 2-175 limits assumed): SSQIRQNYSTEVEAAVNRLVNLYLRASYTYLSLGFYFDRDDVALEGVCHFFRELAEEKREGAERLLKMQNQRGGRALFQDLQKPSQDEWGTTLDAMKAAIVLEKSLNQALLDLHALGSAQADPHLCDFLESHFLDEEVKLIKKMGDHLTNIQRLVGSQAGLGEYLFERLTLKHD
Chain of Cytochrome P450 1A2 (Homo sapiens) (P05177 whole entry, looked up): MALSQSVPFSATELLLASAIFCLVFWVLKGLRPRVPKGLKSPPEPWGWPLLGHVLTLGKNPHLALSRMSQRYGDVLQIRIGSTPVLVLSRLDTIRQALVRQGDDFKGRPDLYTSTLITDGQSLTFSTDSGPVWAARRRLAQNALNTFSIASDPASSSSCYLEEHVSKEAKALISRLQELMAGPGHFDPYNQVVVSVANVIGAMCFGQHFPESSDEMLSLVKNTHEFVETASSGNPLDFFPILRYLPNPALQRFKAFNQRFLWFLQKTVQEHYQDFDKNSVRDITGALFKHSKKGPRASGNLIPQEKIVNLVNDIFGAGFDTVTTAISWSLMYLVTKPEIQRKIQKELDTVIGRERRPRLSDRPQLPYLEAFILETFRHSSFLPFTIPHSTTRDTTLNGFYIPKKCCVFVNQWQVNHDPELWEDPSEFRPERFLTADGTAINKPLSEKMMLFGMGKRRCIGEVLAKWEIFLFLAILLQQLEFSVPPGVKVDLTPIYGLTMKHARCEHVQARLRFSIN
Chain of Nuclear receptor subfamily 1 group I member 3 (Homo sapiens) (Q14994 whole entry, looked up): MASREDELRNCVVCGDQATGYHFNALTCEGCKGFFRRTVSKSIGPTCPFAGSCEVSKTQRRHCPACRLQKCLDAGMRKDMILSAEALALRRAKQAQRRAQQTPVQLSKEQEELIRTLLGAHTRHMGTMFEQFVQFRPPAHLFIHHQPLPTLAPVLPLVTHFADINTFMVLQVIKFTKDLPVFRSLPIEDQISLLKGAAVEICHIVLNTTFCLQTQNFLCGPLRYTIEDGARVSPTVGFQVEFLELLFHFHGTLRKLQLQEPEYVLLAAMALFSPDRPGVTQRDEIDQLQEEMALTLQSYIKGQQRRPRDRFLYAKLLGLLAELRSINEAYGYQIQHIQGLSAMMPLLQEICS

C=C(C)[C@@H]1CCC(C)=C[C@H]1c1c(O)cc(CCCCC)cc1O
inactive: outcome [1] | outcome [2] | outcome [4] | outcome [5] | outcome [6] | max response [8] 0.918% | outcome [9] | outcome [10]
active: Potency [3] 31.6 µM [setting not given] | Potency [7] 11.2 µM

C[C@@H](C1CC[C@@]2(O)C3=CC(=O)[C@@H]4C[C@@H](O)[C@@H](O)C[C@]4(C)[C@H]3CC[C@]12C)[C@H](O)CCC(C)(C)O (stereo not given in full)
inactive: Potency [11] | Potency [12]

N#CC(O[C@@H]1O[C@H](CO[C@@H]2O[C@H](CO)[C@@H](O)[C@H](O)[C@H]2O)[C@@H](O)[C@H](O)[C@H]1O)c1ccccc1 (stereo not given in full)
inactive: Potency [11] | Potency [12] | outcome [1] | outcome [2] | Potency [3] | outcome [4] | outcome [5] | outcome [6] | Potency [7] | max response [8] -0.601% | outcome [9] | outcome [10]

CCCN1CCC[C@@H](c2cccc(C#N)c2)C1
inactive: outcome [13] | Potency [14] | outcome [15] | Potency [16] | Potency [17] | outcome [19] | Potency [20]
active: Potency [18] 11.2 µM

C=CCN1CC[C@@]2(C)c3cc(O)ccc3CC1[C@@H]2C
inactive: outcome [13] | Potency [14] | outcome [15] | Potency [16] | outcome [19] | Potency [20]
active: Potency [17] 12.6 µM | Potency [18] 6.31 µM
